Experimental data as given in PubChem BioAssay (NCATS).
Records with an inconclusive call do not appear. Entries that show only a call come without a potency. Active and inactive are the calls of the source. Calls come from the whole dose curve.

experiment: Cytotoxicity counterscreen for inhibitors of SARS-CoV-2 cell entry (AID 1645845); conditions: cell viability (SARS-CoV-2 entry assay cells); series mostly up to 57.1 µM; note: nearly all actives have a fitted effect of over 50% in size
Outline: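 HEK293-ACE2 cells (Expi293F stably expressing human ACE2) seeded overnight, then compound for 1 h plus 48 h at 37C. Viability as ATP content by luminescence; normalized to wells with cells and media-only wells.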

Row | Compound | Potency | outcome
1 | O=C(O[C@H]1CN2CCC1CC2)N1CCc2ccccc2[C@@H]1c1ccccc1 | inactive | –
2 | CO[C@@]1(NC(=O)CSC[C@@H](N)C(=O)O)C(=O)N2C(C(=O)O)=C(CSc3nnnn3C)CS[C@@H]21 | inactive | –
3 | C[N+](C)(CCOc1ccccc1)Cc1cccs1 | inactive | –
4 | O=C(COCCOCCOCC(=O)Nc1c(I)cc(I)c(C(=O)O)c1I)Nc1c(I)cc(I)c(C(=O)O)c1I | inactive | –
5 | O=C1[O][Bi][O]c2ccccc21 | – | inactive [at 0.702 µM]
6 | CCC[C@@]1(CCc2ccccc2)CC(O)=C([C@H](CC)c2cccc(NS(=O)(=O)c3ccc(C(F)(F)F)cn3)c2)C(=O)O1 | inactive | –
7 | CN(c1nccc(=O)[nH]1)C1CCN(c2nc3ccccc3n2Cc2ccc(F)cc2)CC1 | inactive | –
8 | Cc1cc(C)nc(NS(=O)(=O)c2ccc(N)cc2)n1 | inactive | –
9 | O=C(/C=C/c1ccccc1)OCc1ccccc1 | inactive | –
10 | O=C(Cn1ccnc1[N+](=O)[O-])NCc1ccccc1 | inactive | –
11 | CCOc1cc(OCC)c(C(=O)CCC(=O)O)cc1OCC | inactive | –
12 | COC(=O)C(c1ccccc1)C1CCCCN1 (stereo not drawn) | inactive | –
13 | CCCCOC(=O)c1ccc(N)cc1 | inactive | –
14 | O=P(O)(O)C(Sc1ccc(Cl)cc1)P(=O)(O)O | – | inactive [at 0.702 µM]
15 | c1ccc2c(CC3=NCCN3)cccc2c1 | inactive | –
16 | COc1ccc2cccc(CCNC(C)=O)c2c1 | inactive | –
17 | N[C@@H](CCC(=O)N[C@@H](CS)C(=O)NCC(=O)O)C(=O)O | inactive | –
18 | CCCCCN(CCCOC)C(=O)C(CCC(=O)O)NC(=O)c1ccc(Cl)c(Cl)c1 (stereo not drawn) | inactive | –
19 | C1COC(NC(C2CC2)C2CC2)=N1 | inactive | –

Row | Compound | Potency | outcome
20 | CC(CSC(=O)c1ccccc1)C(=O)N1C[C@@H](Sc2ccccc2)C[C@H]1C(=O)O (stereo partly drawn) | inactive | –
21 | O=C(NC(Cc1cc(=O)[nH]c2ccccc12)C(=O)O)c1ccc(Cl)cc1 (stereo not drawn) | inactive | –
22 | CC1(C)S[C@@H]2[C@H](NC(=O)C(c3ccccc3)S(=O)(=O)O)C(=O)N2[C@H]1C(=O)O (stereo partly drawn) | inactive | –
23 | Nc1c(I)cc(I)c(C(=O)N(CCC(=O)O)c2ccccc2)c1I | inactive | –
24 | O=C(O)Cc1sc(-c2ccccc2)nc1-c1ccc(Cl)cc1 | inactive | –
25 | Nc1nc(/C(=C/CC(=O)O)C(=O)N[C@@H]2C(=O)N3C(C(=O)O)=CCS[C@H]23)cs1 | inactive | –
26 | CCOC(=O)c1ccccc1O | inactive | –
27 | C=CC1=C(C(=O)O)N2C(=O)[C@@H](NC(=O)/C(=N\O)c3csc(N)n3)[C@H]2SC1 (stereo in doubt) | inactive | –
28 | c1ccc2c(c1)CCCC2C1=NCCN1 (stereo not drawn) | inactive | –
29 | OC[C@H]1O[C@H](O[C@]2(CCl)O[C@H](CCl)[C@@H](O)[C@@H]2O)[C@H](O)[C@@H](O)[C@H]1Cl | inactive | –
30 | Nc1ccc(S(=O)(=O)Nc2ccccn2)cc1 | inactive | –
31 | CO[C@H]1C[C@@H]2CC[C@@H](C)[C@@](O)(O2)C(=O)C(=O)N2CCCC[C@@H]2C(=O)O[C@H]([C@@H](C)C[C@@H]2CC[C@H](O)[C@H](OC)C2)CC(=O)[C@H](C)C=C(C)[C@@H](O)[C@@H](OC)C(=O)[C@H](C)C[C@H](C)C=CC=CC=C1C | inactive | –
32 | O=C(NCC(O)CO)c1c(I)c(C(=O)NCC(O)CO)c(I)c(N(CCO)C(=O)CO)c1I (stereo not drawn) | inactive | –
33 | OC[C@H]1O[C@@H](Oc2ccc(O)cc2)[C@H](O)[C@@H](O)[C@@H]1O | inactive | –
34 | CCCCCC=CCC=CCCCCCCCC(=O)OCC | inactive | –
35 | CCN(CC)C(=O)/C(C#N)=C/c1cc(O)c(O)c([N+](=O)[O-])c1 | inactive | –
36 | Cc1c[nH]c2ccccc12 | inactive | –
37 | CCOC(=O)NNc1ccc(N(CC)CC(C)O)nn1 (stereo not drawn) | inactive | –
38 | C=CCN1C[C@H](C(=O)N(CCCN(C)C)C(=O)NCC)C[C@@H]2c3cccc4[nH]cc(c34)C[C@H]21 | inactive | –
